# An excerpt weighted towards active compounds, which were near 19% of everything screened.
# TDP1 cell CPT: qHTS for Inhibitors of human tyrosyl-DNA phosphodiesterase 1 (TDP1): qHTS in cells in presence of CPT; chicken DT40 Tdp1-/-;hTDP1 cells + 20 nM CPT, ATP luminescence, 48 h; Potency, µM (series often up to 46.2 µM), inactives show top-dose activity change, negative = growth inhibition, usual class: inhibitors; hit rate 12% among 420,000; AID 686979, 2013; also: nearly all actives have a fitted effect of over 55% in size
#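 Cell growth measured by CellTiter-Glo luminescence after a minimum 48 h, 37 C compound exposure with 20 nM CPT in Tdp1-knockout DT40 cells stably expressing hTDP1, seeded 400/well; qHTS titration format.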
# Gal4-VP16 FLuc: VP16 counterscreen qHTS for inhibitors of ROR gamma transcriptional activity; Drosophila S2 Gal4-VP16 UAS-luciferase, luminescence, 20 h; Potency, µM (titrated, usually from 53.6 µM), for inactives: top-dose activity, negative = inhibition, usual class: inhibitors; hit rate 3.5% among 310,000; AID 2546, 2010;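 also: Gal4-VP16 expression switched on by copper sulfate through the metallothionein promoter; nearly all actives have a fitted effect of over 50% in size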
# TDP1 block: qHTS Assay for Inhibitors of Tyrosyl-DNA Phosphodiesterase (TDP1); hit rate 0.28% among 350,000; AID 485290, 2010; recombinant TDP1, AlphaScreen DNA substrate cleavage; Potency, µM (series often up to 130 µM), inactives show at the top dose activity change, negative = inhibition, hits mostly inhibitors; Tyrosyl-DNA phosphodiesterase 1 (Homo sapiens), Q9NUW8; also: nearly all actives have a fitted effect of over 40% in size
#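 Compounds were preincubated with Tdp1 (1 nM final) for 15 min at room temperature before substrate (15 nM final) started a 5 min reaction; beads (10 ug/ml final) were then added for 10 min before AlphaScreen detection.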
# TDP1 cell noCPT: qHTS for Inhibitors of human tyrosyl-DNA phosphodiesterase 1 (TDP1): qHTS in cells in absence of CPT | DT40 Tdp1-/- hTDP1 cells, no CPT, ATP luminescence, 48 h | Potency, µM (doses to about 46.2 µM), without a hit: at the highest dose activity change, negative = growth inhibition, actives largely listed as inhibitors | hit rate 15% among 420,000; also: nearly all actives have a fitted effect of over 55% in size
#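 Compound effects on proliferation are scored in DT40 Tdp1-/-;hTDP1 cells in the absence of CPT. ATP levels (CellTiter-Glo luminescence) are recorded after a ≥48 hr, 37 °C incubation.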
# RORg inh: qHTS for inhibitors of ROR gamma transcriptional activity | Nuclear receptor ROR-gamma (Mus musculus), P51450 | Drosophila S2 Gal4-RORgamma UAS-luciferase reporter, 20 h | Potency, µM (doses to about 53.6 µM), without a hit: at the top dose activity change, negative = inhibition, actives largely listed as inhibitors | hit rate 5.4% among 310,000; also: nearly all actives have a fitted effect of over 60% in size
# Target sequence (P51450 whole entry, looked up, the tested form may be a part): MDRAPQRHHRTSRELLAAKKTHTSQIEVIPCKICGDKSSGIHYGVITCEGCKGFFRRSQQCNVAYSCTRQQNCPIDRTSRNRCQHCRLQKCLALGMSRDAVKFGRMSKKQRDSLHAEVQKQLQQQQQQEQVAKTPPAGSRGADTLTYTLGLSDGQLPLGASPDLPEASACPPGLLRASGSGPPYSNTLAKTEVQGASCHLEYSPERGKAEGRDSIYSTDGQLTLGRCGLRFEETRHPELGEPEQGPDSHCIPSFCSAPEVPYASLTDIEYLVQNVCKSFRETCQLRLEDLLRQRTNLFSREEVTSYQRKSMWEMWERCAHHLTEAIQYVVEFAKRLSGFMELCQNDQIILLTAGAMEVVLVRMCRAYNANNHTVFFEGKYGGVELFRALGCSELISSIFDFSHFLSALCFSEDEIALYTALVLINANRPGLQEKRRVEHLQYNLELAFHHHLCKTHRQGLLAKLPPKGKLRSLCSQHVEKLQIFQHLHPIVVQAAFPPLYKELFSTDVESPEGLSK
#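 Read-out: Photinus luciferase luminescence; inhibitors lower reporter signal. Insect Schneider cells with Gal4-ROR gamma fusion under metallothionein promoter, UAS reporter; 700 uM final copper sulfate induction, 20 hr, ambient temperature.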
# * marks the source's active call; other numbers are inactive results; u = inconclusive; x = not tested or not shown; [ ] = remark or other dose. Calls follow the shape of the dose curve; as a rule, active = well fitted curve in the direction sought with a large enough effect; inconclusive = small, poorly fitted or top-dose-only effect, or another doubt; inactive = no such curve, though single readings can be large; an effect the other way counts as inactive or inconclusive. % is scaled to controls: 0 for no effect and ±100 for the full control effect; potency is read from the fitted curve at half-maximal effect.
SMILES,TDP1 cell CPT,Gal4-VP16 FLuc,TDP1 block,TDP1 cell noCPT,RORg inh
Oc1ccccc1C1=NN(c2ccccc2)C(c2ccc(F)cc2)C1 (configuration not stated),-16%,7%,x,u,4%
O=C(NCCc1ccc(Cl)cc1)c1ccc2c(c1)N(Cc1ccc(Cl)cc1)C(=O)CS2,u,x,-3%,u,x
C=CC1=C2C=C(C3CC3)N(c3ccc(OC)cc3)C=C2C(=O)C(C)(OC(=O)c2ccco2)C1=O (configuration not stated),x,x,16%[12.3 µM],x,x
Cc1ccc(CC(=O)Nc2nc3ccccc3s2)cc1,u,-14%,2%,u,-14%
CN(CC(=O)Nc1ccc(Cl)cc1)c1ccc(S(=O)(=O)N2CCCCC2)cc1[N+](=O)[O-],18µM*,u,5%,u,u
CCOC(=O)c1[nH]c2ccccc2c1NC(=O)CC(C)C,-4%,6%,x,2%,0%
O=C(Nc1cccc(C(F)(F)F)c1)C1Cc2c(-c3ccccc3)ccnc2O1 (configuration not stated),u,x,x,26µM*,x
O=C(CSc1nnc2ncccn12)N1CCCCCC1,2%,-1%,2%,-1%,1%
COc1ccc(C(=O)Nc2ccc(S(=O)(=O)N(C)c3ccccc3)cc2)cc1,-25%,x,x,16µM*,x
CC1(C)C=Cc2c(c3c(c4c(=O)c(-c5ccc(O)cc5)coc24)OC(C)(C)CC3)O1,18µM*,-5%,7%,26µM*,-44%
Fc1ccc(/C=N/Nc2nc3ccccc3[nH]2)cc1F,u,u,9%,u,7.9µM*
Cc1cc(Cl)ccc1NC(=O)NC1CCN(S(=O)(=O)c2ccc(F)cc2)CC1,23µM*,-14%,6%,u,26%
COc1ccc(-c2cc(C(=O)N/N=C/c3cc(OC)c(OC)cc3OC)c3ccccc3n2)cc1,10µM*,x,x,9.2µM*,x
c1cncc(-c2nc(NCC3COc4ccccc4O3)c3ccccc3n2)c1 (configuration not stated),18µM*,-11%,8%,u,-18%
CCN1C(=O)c2ccccc2S(=O)c2ccc(C(=O)N3CCCC3)cc21 (configuration not stated),-10%,0%,-3%,u,14%
O=C(NC1CCCCCC1)c1cc(S(=O)(=O)N2CCOCC2)ccc1F,-11%,24%,4%,-4%,31%
COC(=O)[C@H]1[C@H]2C[C@@H]3c4[nH]c5cc(OC)ccc5c4CCN3C[C@H]2C[C@@H](OC(=O)COc2ccc(OC)cc2)[C@@H]1OC,-4%,x,x,-21%,x
CC1CCN(C(=O)C2CCN(S(=O)(=O)c3cccc4cccnc34)CC2)CC1,-6%,-3%,1%,u,5%
O=C1C2CC=C(Cl)CC2C(=O)N1CCCCCCN1C(=O)C2CC=C(Cl)CC2C1=O (configuration not stated),u,21%,x,u,18%
CCOc1ccc(S(=O)(=O)NCCC(=O)NCc2ccc(OC)c(OC)c2)cc1,-20%,x,0%,15%,x
O=C(NC(=S)Nc1ccc(C(F)(F)F)cc1)c1csnn1,u,u,-2%,-22%,7.9µM*
O=C(Nc1nc(COc2ccccc2)cs1)C12CC3CC(CC(C3)C1)C2,22µM*,u,-4%,u,u
Cc1ccc(C)c(S(=O)(=O)N2CCN(C(=O)CCNS(=O)(=O)c3ccc(C)c(C)c3)CC2)c1,u,x,1%,18µM*,x
COc1ccc(N2CCN(C(=S)Nc3cccc(C)c3C)CC2)cc1,0%,-4%,0%,-13%,-34%
CC(=O)CCc1c(C)c2cccc(C)c2[nH]c1=O,18µM*,-8%,5%,u,32%
SMILES,TDP1 cell CPT,Gal4-VP16 FLuc,TDP1 block,TDP1 cell noCPT,RORg inh
CCCCC(=O)NC(c1ccc(C(C)C)cc1)c1ccc2cccnc2c1O (configuration not stated),5.8µM*,2.8µM*,x,3.3µM*,2.5µM*
COc1ccc(-n2c(C)cc(C(=O)COC(=O)Cc3n[nH]c(=O)c4ccccc34)c2C)cc1,12µM*,u,8%,9.2µM*,-8%
COCCn1nnnc1C(c1cc2c(C)cc(C)cc2[nH]c1=O)N1CCCCCC1 (configuration not stated),23µM*,-28%,x,18µM*,0%
CC(Oc1ccc(F)cc1)C(=O)Nc1ccccc1C(=O)N1CCCCC1 (configuration not stated),15µM*,x,-1%,u,x
COc1ccc(Cl)cc1NS(=O)(=O)c1ccc(OC)c(OC)c1,-5%,-2%,-3%,-5%,31%
C#CCOCCOCCOCCNc1nc(N2CCOCC2)nc(N2CCN(C(=O)[C@H](CCC(=O)O)n3cc([C@@H](N)CCCCN)nn3)CC2)n1,2%,x,5%,-15%,x
COc1ccccc1N1CCN(C(=O)NCc2cccc(C(F)(F)F)c2)CC1,1%,1%,5%,u,33%
COC(=O)[C@@]1(Cc2ccccc2)[C@H]2C(=O)N(C)C(=O)[C@H]2[C@H]2CN=C(SCC(=O)c3ccccc3)N21,-4%,x,0%[56.1 µM],u,x
C/C(=N\Nc1ccccn1)c1ccc(OC(F)F)cc1,u,u,-5%,u,14µM*
CCc1nn(C(C)C(=O)N2CCN(c3ccc(OC)cc3)CC2)c(=O)c2cc3occc3n12 (configuration not stated),4.6µM*,1%,6%,7.3µM*,7%
Cc1ccc([N+](=O)[O-])c(OCCCN2C(=O)NC(C)(C)C2=O)c1,-9%,-15%,5%,3%,19%
Cc1cc(OCC(=O)NNC(=O)c2cnccn2)cc(C)c1Cl,10µM*,x,4%,5.8µM*,x
CCOc1ccc(NC(=O)c2ccc(F)c(S(=O)(=O)N(CC)Cc3ccccc3)c2)cc1,15µM*,x,8%,21µM*,x
Cc1nn(-c2ccc(N3CCCCC3)nn2)c(C)c1CCC(=O)Nc1ccc(F)c(F)c1,u,-7%,2%,-28%,1%
O=C(C[C@H]1C[C@H](C(=O)N2CCOCC2)[C@@]2(CCC3CCCC3)c3[nH]c4ccc(Cl)cc4c3CCN2C1=O)NCC12CC3CC(CC(C3)C1)C2,16µM*,x,2%[56.1 µM],21µM*,x
O=C(CN1c2ccccc2Sc2ccccc21)N/N=C/c1ccc(Cl)cc1Cl,u,-2%,x,18µM*,4%
CCC(CC)NC(=O)CC(c1ccccc1)c1ccccc1,-27%,8%,0%,u,-16%
O=C1CC2(CCN(C(=O)c3ccc([N+](=O)[O-])cc3)CC2)Oc2ccccc21,u,x,-9%[0.505 µM],u,x
COc1ccc(/C=N/NC(=O)/C(=C/c2ccccc2)CCO)cc1,22%,5%,3%,-26%,-12%
Clc1ccc(C2=NN(c3ccccc3)C(c3ccco3)C2)cc1 (configuration not stated),3%,-2%,u,-16%,16%
CCCn1c2ccccc2c2nnc(SCc3[nH]c(=O)[nH]c3C(=O)CCCCC(=O)OCC)nc21,u,u,1%,u,u
CCCOc1ccccc1/C=N/NC(=O)C1CC1,-28%,-1%,3%,12%,8.9µM*
CC(=O)Oc1ccc2oc(C)c(C(=O)N3CCOCC3)c2c1,-7%,-1%,2%,-11%,4%
C[C@@H]1CN([C@@H](C)CO)C(=O)CCCn2nncc2CO[C@H]1CN(C)C(=O)c1cc(-c2ccccc2)on1,-9%,x,x,-7%,x
COCCNC(=O)c1csc(Nc2cccc3ccccc23)n1,-12%,1%,1%,-29%,34%
Cc1ccccc1-n1c(SCC(=O)Nc2ccccc2Cl)nc2n[nH]c(C)c2c1=N,16µM*,-8%,7%,18µM*,30%
